According to PubChem BioAssay AID504652 (National Center for Advancing Translational Sciences (NCATS), 2011):
In all, about 360,000 compounds went through this assay and about 11,000 (3.1%) were called active. No stated cut-off is given here; in the data, active means activity change below about -30%; inactive means the rest. Shown is part of a subset that was picked to be rich in actives.

Target: D(1A) dopamine receptor (Homo sapiens) (UniProt P21728)
Experiment: Antagonist of Human D 1 Dopamine Receptor: qHTS
Conditions: HEK293 TREx D1 cells, calcium flux, dopamine EC80; at 10 µM; stronger effect = lower value
How it was run: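 Antagonism measured as reduced calcium response to an EC80 dopamine addition following 180 s compound pre-read; cells were inducible HEK293 Trex D1 plated overnight at 30 C, read kinetically at 1 cycle/sec.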
On the % scale 0 is the no-effect control and ±100 the full control effect.

D(1A) dopamine receptor (Homo sapiens), sequence (P21728 whole entry, looked up): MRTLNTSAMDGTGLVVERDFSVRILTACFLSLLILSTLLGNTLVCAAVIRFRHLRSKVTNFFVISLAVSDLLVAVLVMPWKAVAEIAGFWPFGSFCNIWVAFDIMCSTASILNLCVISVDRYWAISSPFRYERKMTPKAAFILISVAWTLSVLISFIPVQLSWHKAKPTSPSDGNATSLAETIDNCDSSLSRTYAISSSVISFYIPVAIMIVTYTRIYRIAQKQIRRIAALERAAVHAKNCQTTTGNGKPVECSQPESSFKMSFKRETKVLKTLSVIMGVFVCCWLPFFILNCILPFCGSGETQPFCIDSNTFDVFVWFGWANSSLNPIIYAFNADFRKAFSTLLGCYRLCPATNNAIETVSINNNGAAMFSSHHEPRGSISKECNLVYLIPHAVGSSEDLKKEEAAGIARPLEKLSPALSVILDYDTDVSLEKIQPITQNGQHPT

Activity change, negative = inhibition, active:
CCN(c1ccccc1)S(=O)(=O)c1cc(C(=O)NCc2ccccn2)ccc1C -89.3%
CCc1ccc2nc(N(CCCN(C)C)C(=O)c3ccc4c(c3)OCCO4)sc2c1 -34.9%
O=C(CSc1ccccc1)Nc1cccc(S(=O)(=O)N2CCCCC2)c1 -39.5%
O=C(O)CCCc1ccccc1 -31.7%
O=C(CCCN1CCc2[nH]c3ccc(F)cc3c2C1)c1ccc(F)cc1 -73%
O=C(CCl)Nc1ccc(Sc2ccc(NC(=O)CCl)cc2)cc1 -33.1%
CC(C)C(=O)Nc1cccc(C(=O)Nc2ccc3c(c2)OCO3)c1 -43.1%
Cc1cc(OCCN2CCCC2)ccc1C(C)C -30%
CCc1nn(CC(=O)NCC(C)c2ccccc2)c(=O)c2cc3occc3n12 (stereo not drawn) -32.7%
COc1ccc(Cl)cc1NC(=O)Cn1nc(-c2ccc(C)cc2)n(C)c1=S -37.4%
CN(C)CCCN(C(=O)c1ccc(S(=O)(=O)N2CCCc3ccccc32)cc1)c1nc2ccc(F)cc2s1 -31.4%
Cc1ccc(NC(=S)N(CCN(C)C)Cc2cccs2)cc1C -42.5%
CC(=O)c1c(C)n(-c2ccc(C)cc2)c2ccc(O)cc12 -50.8%
CN(CC1CCCO1)S(=O)(=O)c1ccc(C(=O)Nc2ccc(F)cc2)cc1 (stereo not drawn) -41.6%

Activity change, negative = inhibition, inactive:
O=C(NCCc1ccccc1)c1cnc2sc(N3CCCC3)nn2c1=O 8.92%
O=C(Cn1cnc2c(cnn2-c2ccc(F)cc2)c1=O)NCCc1ccccc1 -6.16%
Cc1nn(CC(=O)NCCc2ccccc2)c(=O)c2c1sc1ccccc12 -1.1%
COc1ccc(Nc2ncc(C(=O)Nc3cc(C)ccc3OC)c3ccccc23)cc1 -5.45%
CCOc1ccc(OCC)c(NC(=O)c2c(C)nn(-c3ccccc3)c2-n2cccc2)c1 7.71%
c1ccc2cc(OCCN3CCCC3)ccc2c1 12.7%
COc1ccc(C)cc1NC(=O)CCc1c(C)nn(-c2ccc(N3CCOCC3)nn2)c1C -25.9%
COc1ccc(C(=O)Nc2onc3c2CCCC3)cc1 -17.5%
O=C1C(C=NCC2CCCO2)=C(O)c2ccccc21 (stereo not drawn) -0.787%
Cc1nc(SCc2ccc(F)cc2)c([N+](=O)[O-])[nH]1 8.5%
NC1=NC(c2cc(F)cc(F)c2)n2c(nc3ccccc32)N1 (stereo not drawn) 0.602%
O=C(c1ccc(Br)o1)N1CCN(CCOc2ccccc2)CC1 3.56%
CCOC(=O)CN1C(C(=O)c2ccccc2)=C(OC(=O)C(C)(C)C)c2ccccc2S1(=O)=O -13.9%
CN(C)c1ccc(C(CNS(=O)(=O)c2cc(F)ccc2F)N2CCOCC2)cc1 (stereo not drawn) -3.66%
COc1ccc(C(=O)C2CCCN(C(=O)c3cnsn3)C2)c(C)c1 (stereo not drawn) 22.1%
COc1ccc(OC)c(NC(=O)/C=C/c2ccc(C)o2)c1 -17.2%
O=C(CSc1ccc([N+](=O)[O-])cn1)Nc1ccc(N2CCOCC2)cc1 0.609%
O=C(NCc1ccc2c(c1)OCO2)c1c(O)nc2sccn2c1=O 2.36%
O=C(CSc1ncc(-c2ccccc2)[nH]1)Nc1ccc(F)cc1F -8.22%
Cc1cc(C)cc(NC(=O)CSc2oc(-c3ccccc3)nc2S(=O)(=O)c2ccc(Cl)cc2)c1 -12.1%
COc1ccc(CNC(=O)COC(=O)c2ccc(C)c(S(=O)(=O)N3CCOCC3)c2)cc1OC 13.1%
COc1ccccc1NC(=O)c1sc2nc(C)c(C(=O)Nc3ccc(Cl)cc3)c(-c3ccc(Br)cc3)c2c1N -7.07%
Cc1ccccc1CNC(=O)CSc1nnc(C)c2c(C)n(-c3ccccc3)nc12 -8.46%
COc1ccc(CC(=O)N2CC(=O)Nc3ccc(Br)cc3C2c2ccc(F)cc2)cc1OC (stereo not drawn) 1.32%
CC(=O)NC1=NN(C(C)=O)C(C)(c2ccc(C)cc2)S1 (stereo not drawn) 22.7%
CCCNC(=O)C1CCN(c2nc3ccc(C)cc3[nH]2)CC1 2.03%
Cc1cccc(OCCSc2nc3ccc(NC(=O)COc4ccccc4C)cc3s2)c1 5.79%
Cc1ccc(S(=O)(=O)n2nc(C)c(S(=O)(=O)N3CCCCCC3)c2C)cc1 17.9%
O=C(Nc1cccc2cccnc12)C(F)(F)F 5.04%
Cc1cc(NS(=O)(=O)c2ccc3oc(=O)c4ncn(C)c4c3c2)ccc1Br -1.47%
Cc1ccc(N2CCN(c3ccc([N+](=O)[O-])cn3)CC2)c(C)c1 8.06%
CCOc1ccc(NC(=O)C(CC(C)C)N2Cc3ccccc3C2=O)cc1 (stereo not drawn) 6.62%
O=C(OCc1cc(=O)n2ccsc2n1)C1(c2ccc(Cl)cc2)CC1 5.81%
Cc1ccc(C(=O)N/C(=C\c2cn(C)c3ccccc23)C(=O)N2CCN(C)CC2)cc1 10.2%
CCn1c(CNC(=O)c2ccc(OC)c(OC)c2)nnc1SCC(=O)Nc1ccccc1 -0.592%
COc1ccc(C(=O)c2oc3ccccc3c2NC(=O)COc2cccc(C)c2)cc1 -10.1%
CCn1c2ccccc2c2nnc(N3CCN(c4cc(C)ccc4C)CC3)nc21 -7.14%
CC(C)c1ccc(NC(=O)c2ccc(Cn3nc(N4CCN(c5ccccc5)CC4)ccc3=O)o2)cc1 -6.07%
CCC(CC)c1nnc(NC(=O)c2nn(C)c(=O)c3ccccc23)s1 0.594%
CC1=C(C(=O)OCC(C)C)C(c2ccc(OCc3ccccc3)cc2)N2C(=O)CCSC2=N1 (stereo not drawn) 4.42%
CCc1ccc(CN(Cc2ccco2)C(=O)COc2ccc(Cl)c(C)c2)cc1 -3.05%
CCCNC(=O)c1ccc(N2CCC3(CC2)CC(c2cccc(Br)c2)=NO3)c(NC(=O)c2ccco2)c1 -2.71%
CC1CCN(S(=O)(=O)c2ccc3c(ccn3CC(=O)O)c2)CC1 -15%
CC1=Nc2cc(C(=O)NCc3ccc(C)cc3)ccc2Sc2ccc(Cl)cc21 4.46%
